These results are taken from PubChem BioAssay (NCI).

SMILES strings stand for the structures. About 83,000 compounds went through this panel and 20% of them were active in at least one assay; those are over-represented in the sample as a whole.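 Single-concentration screen, 48 h exposure, 96-well plates. Endpoint: percent growth. Below 10 = active.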 Unmarked numbers belong to inactive results. Activity calls are given as the source filed them.

For this assay, the system named is NCI/ADR-RES ovarian. The assay can be described thus: NCI-60 one-dose screen, 48 h (100 = growth as untreated, 0 = no growth, -100 = all killed). To be noted: 10 µM.
As to `CN1CCN(c2ccc(Nc3nc(N4CCN(S(=O)(=O)c5ccc(F)cc5)CC4)c4sccc4n3)cc2)CC1`, the growth is -83% (active).

In the case of `CCCCCc1ccc(S(=O)(=O)Nc2cc(-c3csc(N(C)C(C)=O)n3)ccc2N2CCN(C)CC2)cc1`, the growth is 32.7%.

Turning to `CN1CCN(c2ccc(Nc3nc(NCCCNC(=O)C4CCCCC4)c4sccc4n3)cc2)CC1`, the growth is 74.3%.

For the compound `N[C@@H](CSSC[C@H](N)C(=O)Nc1ccc(OCC2CCCC2)cc1)C(=O)Nc1ccc(OCC2CCCC2)cc1`, the growth is -77.2% (active).

In the case of `COc1ccc2nc(Cl)c(-c3cc(-c4ccccc4)nc(=O)[nH]3)cc2c1`, the growth was 6.75% (active).

For `O=C(Nc1ccc(OCc2ccccc2)cc1)Nc1ccc(Cl)c(C(F)(F)F)c1`, the growth is 1.39% (active).

For `COc1ccc2[nH]c(O)c(N=NC(=O)COc3ccc(NC(=O)Nc4ccc(Cl)cc4)cc3)c2c1`, the growth was 102%.

On to `Cc1cc2c(c(O)c1Br)-c1ncoc1C(=O)[C@]1(C)CC[C@H](C(C)C)[C@H]21`, for which the growth is 27.8%.

Regarding `CCN1CCN(c2ccc(NC(=O)Nc3ccc4c(c3F)CCN4c3ccnc(C(=O)NC)c3)cc2C(F)(F)F)CC1`, the growth is -67.6% (active).

As to `O=C1Nc2ccc(F)cc2/C1=C/c1cccc(OCc2ccccc2)c1`, the growth was -13.9% (active).

In the case of `Cc1ccc(NC(=O)c2ccc(-n3c(=O)[nH]c4ccccc4c3=O)cc2)cc1`, the growth was 80.2%.

On to `O=C(Nc1ccncc1)c1ccc(-n2c(=O)[nH]c3ccccc3c2=O)cc1`, for which the growth was 103%.

On to `Cc1ccc(-c2cc(-c3cc4ccccc4nc3Cl)[nH]c(=S)n2)cc1`, for which the growth was 42%.

In the case of `O=C(c1ccc(Cl)cc1)C1[C@H](c2ccc(Br)cc2)[C@@H](c2ccccc2)NC12C(=O)Nc1ccc(Cl)cc12` (some centres not stated), the growth was -89.9% (active).

With `O=C(O)CCCCCCCCCCN1C(=O)/C(=C/c2cnc(-c3ccc(Cl)cc3)s2)SC1=S`, the growth was 11%.

Consider `CN1CCN(c2ccc(Nc3nc(N4CCN(S(=O)(=O)c5ccc(Cl)cc5)CC4)c4sccc4n3)cc2)CC1`, for which the growth is 16.1%.

Turning to `CN1CCN(c2ccc(C(=O)/C=C/c3cc(Br)ccc3F)cc2)CC1`, the growth is 35.3%.

With `O=c1nc(-c2ccccc2)cc(-c2cc3ccccc3nc2Cl)[nH]1`, the growth was -70.1% (active).

For `CC1=C2C(=C[C@@](C)(CO)[C@@H]2O)/C(=N\N)[C@](C)(O)C12CC2`, the growth is -43.2% (active).

In the case of `O=C(c1ccc(O)cc1)C1[C@H](c2ccc(Br)cc2)[C@@H](c2ccccc2)NC12C(=O)Nc1ccc(Br)cc12` (some centres not stated), the growth is -2.8% (active).

Turning to `COc1ccc(C=CC(=O)c2ccc(-n3c(C)nc4c(cnn4-c4ccccc4)c3=O)cc2)cc1`, the growth is 62.3%.

Turning to `O=C(c1ccc(O)cc1)C1[C@H](c2ccccc2Br)[C@@H](c2ccccc2)NC12C(=O)Nc1ccc(Cl)cc12` (some centres not stated), the growth was 11.2%.

On to `O=C(c1ccccc1)n1ccc(-c2cc3cc(Br)ccc3oc2=O)n1`, for which the growth is -2.98% (active).

For the compound `C#Cc1ccc(S(=O)(=O)Nc2cccc(-c3csc(NC(C)=O)n3)c2)cc1`, the growth was 70.8%.

Regarding `O=C(N/N=C/c1ccc(-c2cccc([N+](=O)[O-])c2)o1)c1[nH]c2ccc(Br)cc2c1-c1ccccc1`, the growth was -50.9% (active).

With `O=C(Nc1nc2ccc([N+](=O)[O-])cc2s1)Nc1cc(Cl)ccc1I`, the growth is -34.5% (active).

`C=C(c1ccc(OC)c(N)c1)c1cc(C)nc2ccccc12`: the growth is -29% (active).

As to `CNC(=O)c1cccc(N2CCc3c2ccc(NC(=O)Nc2ccc(N4CCN(C)CC4)c(C(F)(F)F)c2)c3F)c1`, the growth was -79.2% (active).

As to `COc1ccc([C@H]2C(C(=O)c3ccc(Cl)cc3)C3(N[C@@H]2c2ccccc2)C(=O)Nc2ccc(Br)cc23)cc1` (some centres not stated), the growth is -27.2% (active).

Consider `CN1CCN(Cc2ccc(C(=O)Nc3cccc(Nc4ccc5cc(O)ccc5n4)c3)cc2C(F)(F)F)CC1`, for which the growth was 28.6%.

For the compound `Brc1ccc(/C=N/Nc2ncnc3sc4c(c23)CCN(Cc2ccccc2)C4)cc1`, the growth was 68.8%.

As for `COc1ccc(C(C)=C(c2ccc(OCCCN(C)C)cc2)c2ccc(OCCCN(C)C)cc2)cc1`, the growth is -96.6% (active).

For `C=C(C)[C@@H]1CC[C@]2(C(=O)OC)CC[C@]3(C)[C@H](CC[C@@H]4[C@@]5(C)CC[C@H](N)C(C)(C)[C@@H]5CC[C@]43C)[C@@H]12`, the growth was -83% (active).

As to `CS(=O)(=O)Nc1ccc(-c2ccc3c(c2)ncn3-c2ccc(NC(=O)Nc3ccc(Br)cc3)cc2)cc1`, the growth is 59.8%.

Turning to `CCCS(=O)(=O)c1oc(-c2ccc(F)cc2)nc1S(=O)(=O)c1ccc(F)cc1`, the growth is -52.2% (active).

As to `CC(C)CCSc1nc(NC2CC2)c(C#N)c(-c2ccc(C(C)C)cc2)n1`, the growth is 108%.

Consider `Cc1ccc(-c2nc3ccc(C(=O)N=Nc4c(O)[nH]c5ccc([N+](=O)[O-])cc45)cc3[nH]2)cc1`, for which the growth was 103%.
